Experimental data reported in ChEMBL document CHEMBL1961873, “Compounds: GSK PKIS; Assays: Nanosyn kinase panel” (2012).

Tests used:
[1] = target: T1, Serine/threonine-protein kinase TBK1 (Homo sapiens) (UniProt Q9UHD2); conditions: at 1 µM;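 also: values are mean inhibition of TBK1, screened as part of the GSK published kinase inhibitor set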
T1 sequence (whole entry): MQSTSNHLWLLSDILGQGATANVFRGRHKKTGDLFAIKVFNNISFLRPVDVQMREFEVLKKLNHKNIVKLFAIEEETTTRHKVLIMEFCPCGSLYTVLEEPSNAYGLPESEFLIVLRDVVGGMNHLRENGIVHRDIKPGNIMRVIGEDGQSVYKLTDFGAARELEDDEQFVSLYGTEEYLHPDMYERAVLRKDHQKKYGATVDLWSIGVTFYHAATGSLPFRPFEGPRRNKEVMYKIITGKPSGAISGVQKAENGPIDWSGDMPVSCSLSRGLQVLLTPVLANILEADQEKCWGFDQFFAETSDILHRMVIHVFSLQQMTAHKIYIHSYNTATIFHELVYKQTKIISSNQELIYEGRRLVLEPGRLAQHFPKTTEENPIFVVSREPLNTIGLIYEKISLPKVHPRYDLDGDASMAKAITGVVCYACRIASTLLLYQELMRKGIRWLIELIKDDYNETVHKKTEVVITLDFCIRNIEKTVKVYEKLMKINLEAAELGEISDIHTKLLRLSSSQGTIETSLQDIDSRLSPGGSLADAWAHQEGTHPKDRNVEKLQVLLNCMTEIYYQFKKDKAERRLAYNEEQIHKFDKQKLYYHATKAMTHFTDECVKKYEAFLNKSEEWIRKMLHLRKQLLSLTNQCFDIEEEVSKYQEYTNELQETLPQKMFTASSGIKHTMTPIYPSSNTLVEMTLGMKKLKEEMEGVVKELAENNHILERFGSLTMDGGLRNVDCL

[2] = target: T2, Testis-specific serine/threonine-protein kinase 1 (Homo sapiens) (UniProt Q9BXA7); conditions: at 0.1 µM
T2 sequence (whole entry): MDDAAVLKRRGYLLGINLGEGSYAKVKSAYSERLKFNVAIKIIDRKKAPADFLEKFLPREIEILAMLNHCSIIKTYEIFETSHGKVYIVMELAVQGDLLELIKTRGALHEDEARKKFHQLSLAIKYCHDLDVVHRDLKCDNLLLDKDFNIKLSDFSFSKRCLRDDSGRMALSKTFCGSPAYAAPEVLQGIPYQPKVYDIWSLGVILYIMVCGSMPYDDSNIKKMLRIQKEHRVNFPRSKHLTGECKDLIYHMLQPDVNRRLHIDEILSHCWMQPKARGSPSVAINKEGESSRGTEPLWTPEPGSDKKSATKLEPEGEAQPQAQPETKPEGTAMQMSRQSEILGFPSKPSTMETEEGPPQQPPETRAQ

[3] = target: T2, Testis-specific serine/threonine-protein kinase 1 (Homo sapiens); conditions: at 1 µM
[4] = target: T3, Testis-specific serine/threonine-protein kinase 2 (Homo sapiens) (UniProt Q96PF2); conditions: at 0.1 µM
T3 sequence (whole entry): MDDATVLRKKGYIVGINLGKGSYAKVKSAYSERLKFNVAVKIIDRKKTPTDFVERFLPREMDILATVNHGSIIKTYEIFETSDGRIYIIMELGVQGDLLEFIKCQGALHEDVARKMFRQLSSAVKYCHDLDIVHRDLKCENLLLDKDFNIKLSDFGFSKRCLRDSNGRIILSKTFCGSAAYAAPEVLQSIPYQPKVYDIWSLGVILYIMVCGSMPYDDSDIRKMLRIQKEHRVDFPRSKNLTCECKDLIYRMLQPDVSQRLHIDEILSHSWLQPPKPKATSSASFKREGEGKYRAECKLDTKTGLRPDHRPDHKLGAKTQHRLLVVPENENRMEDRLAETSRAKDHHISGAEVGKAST

[5] = target: T3, Testis-specific serine/threonine-protein kinase 2 (Homo sapiens); conditions: at 1 µM
[6] = target: Casein kinase I isoform alpha (Homo sapiens) (UniProt P48729); conditions: at 0.1 µM
[7] = target: Casein kinase I isoform alpha (Homo sapiens) (UniProt P48729); conditions: at 1 µM
[8] = target: Casein kinase I isoform gamma-1 (Homo sapiens) (UniProt Q9HCP0); conditions: at 0.1 µM
[9] = target: Casein kinase I isoform gamma-1 (Homo sapiens) (UniProt Q9HCP0); conditions: at 1 µM
[10] = target: Casein kinase I isoform gamma-2 (Homo sapiens) (UniProt P78368); conditions: at 0.1 µM
[11] = target: Casein kinase I isoform gamma-2 (Homo sapiens) (UniProt P78368); conditions: at 1 µM
[12] = target: Casein kinase I isoform gamma-3 (Homo sapiens) (UniProt Q9Y6M4); conditions: at 0.1 µM
[13] = target: Casein kinase I isoform gamma-3 (Homo sapiens) (UniProt Q9Y6M4); conditions: at 1 µM
[14] = target: Cyclin-dependent kinase 1 (Homo sapiens) (UniProt P06493); conditions: at 0.1 µM
[15] = target: Cyclin-dependent kinase 1 (Homo sapiens) (UniProt P06493); conditions: at 1 µM
[16] = target: Cyclin-dependent kinase 2 (Homo sapiens) (UniProt P24941); conditions: at 0.1 µM
[17] = target: Cyclin-dependent kinase 2 (Homo sapiens) (UniProt P24941); conditions: at 1 µM
[18] = target: Cyclin-dependent kinase 2 (Homo sapiens) (UniProt P24941); conditions: at 0.1 µM; remark: listed apart in the source
[19] = target: Cyclin-dependent kinase 2 (Homo sapiens) (UniProt P24941); conditions: at 1 µM; remark: listed apart in the source
[20] = target: CDK3/Cyclin E (Homo sapiens) (UniProt P24864+Q00526); conditions: at 0.1 µM;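 also: reported percentages are mean inhibition values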
Chain of CDK3/Cyclin E (Homo sapiens) (P24864 whole entry, looked up): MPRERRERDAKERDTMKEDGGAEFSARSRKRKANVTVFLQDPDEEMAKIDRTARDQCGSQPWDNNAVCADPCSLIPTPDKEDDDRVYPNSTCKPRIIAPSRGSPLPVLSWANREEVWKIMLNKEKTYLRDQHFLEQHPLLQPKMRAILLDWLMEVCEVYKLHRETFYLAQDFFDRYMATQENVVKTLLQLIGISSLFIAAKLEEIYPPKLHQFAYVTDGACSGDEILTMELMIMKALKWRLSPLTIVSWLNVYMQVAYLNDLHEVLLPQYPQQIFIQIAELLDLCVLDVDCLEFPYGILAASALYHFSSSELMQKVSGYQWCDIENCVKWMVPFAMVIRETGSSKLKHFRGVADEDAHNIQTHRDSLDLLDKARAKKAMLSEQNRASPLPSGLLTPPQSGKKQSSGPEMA
Chain of CDK3/Cyclin E (Homo sapiens) (Q00526 whole entry, looked up): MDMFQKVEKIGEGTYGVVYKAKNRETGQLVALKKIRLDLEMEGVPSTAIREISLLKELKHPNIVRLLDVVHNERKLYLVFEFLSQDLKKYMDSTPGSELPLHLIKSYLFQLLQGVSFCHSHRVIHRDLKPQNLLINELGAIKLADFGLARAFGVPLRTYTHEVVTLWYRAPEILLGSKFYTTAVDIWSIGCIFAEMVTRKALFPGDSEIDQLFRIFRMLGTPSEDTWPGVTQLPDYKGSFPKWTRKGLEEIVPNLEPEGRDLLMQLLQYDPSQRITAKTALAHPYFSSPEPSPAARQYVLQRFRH

Chain of Casein kinase I isoform gamma-3 (Homo sapiens) (Q9Y6M4 whole entry, looked up, canonical isoform): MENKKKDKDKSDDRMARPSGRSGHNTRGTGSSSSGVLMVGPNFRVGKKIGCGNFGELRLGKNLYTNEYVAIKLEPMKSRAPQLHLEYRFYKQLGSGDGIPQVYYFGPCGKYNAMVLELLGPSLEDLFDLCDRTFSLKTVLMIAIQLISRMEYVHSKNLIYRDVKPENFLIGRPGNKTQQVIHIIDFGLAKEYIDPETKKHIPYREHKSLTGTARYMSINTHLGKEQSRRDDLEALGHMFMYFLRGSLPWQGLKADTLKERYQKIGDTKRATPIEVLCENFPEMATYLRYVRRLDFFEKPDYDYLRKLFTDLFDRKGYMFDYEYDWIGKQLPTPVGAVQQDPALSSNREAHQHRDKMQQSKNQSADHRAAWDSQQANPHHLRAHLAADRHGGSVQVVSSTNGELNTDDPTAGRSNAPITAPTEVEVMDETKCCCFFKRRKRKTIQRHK
Chain of Casein kinase I isoform alpha (Homo sapiens) (P48729 2-337 limits assumed): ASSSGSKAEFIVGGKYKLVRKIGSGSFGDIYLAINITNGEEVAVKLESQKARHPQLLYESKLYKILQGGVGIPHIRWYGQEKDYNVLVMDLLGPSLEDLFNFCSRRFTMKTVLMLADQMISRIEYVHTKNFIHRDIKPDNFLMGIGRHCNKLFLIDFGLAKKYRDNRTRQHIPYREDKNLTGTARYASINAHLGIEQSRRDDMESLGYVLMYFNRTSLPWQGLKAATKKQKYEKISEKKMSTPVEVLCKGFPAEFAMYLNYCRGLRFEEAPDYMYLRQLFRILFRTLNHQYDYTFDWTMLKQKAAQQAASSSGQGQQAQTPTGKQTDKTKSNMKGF
Chain of Casein kinase I isoform gamma-2 (Homo sapiens) (P78368 whole entry, looked up, canonical isoform): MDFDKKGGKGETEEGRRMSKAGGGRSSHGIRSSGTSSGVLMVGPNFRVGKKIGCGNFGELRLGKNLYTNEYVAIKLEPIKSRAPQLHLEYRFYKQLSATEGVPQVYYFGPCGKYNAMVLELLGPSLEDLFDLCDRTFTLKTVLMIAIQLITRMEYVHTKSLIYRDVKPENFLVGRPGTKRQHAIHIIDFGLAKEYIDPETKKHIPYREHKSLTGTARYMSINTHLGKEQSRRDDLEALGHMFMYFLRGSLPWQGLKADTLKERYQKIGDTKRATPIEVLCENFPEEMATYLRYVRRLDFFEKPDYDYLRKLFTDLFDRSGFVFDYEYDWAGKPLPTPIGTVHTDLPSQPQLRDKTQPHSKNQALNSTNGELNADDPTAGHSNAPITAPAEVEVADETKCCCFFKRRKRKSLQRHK
Chain of Cyclin-dependent kinase 1 (Homo sapiens) (P06493 whole entry, looked up): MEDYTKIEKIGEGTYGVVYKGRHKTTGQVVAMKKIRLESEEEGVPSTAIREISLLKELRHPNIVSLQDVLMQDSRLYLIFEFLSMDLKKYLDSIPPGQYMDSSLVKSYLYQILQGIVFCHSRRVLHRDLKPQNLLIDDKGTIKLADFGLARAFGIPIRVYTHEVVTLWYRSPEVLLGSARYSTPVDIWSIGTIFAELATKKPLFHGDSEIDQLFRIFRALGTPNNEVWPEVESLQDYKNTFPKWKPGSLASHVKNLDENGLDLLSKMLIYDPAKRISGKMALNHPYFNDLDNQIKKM
Chain of Casein kinase I isoform gamma-1 (Homo sapiens) (Q9HCP0 whole entry, looked up, canonical isoform): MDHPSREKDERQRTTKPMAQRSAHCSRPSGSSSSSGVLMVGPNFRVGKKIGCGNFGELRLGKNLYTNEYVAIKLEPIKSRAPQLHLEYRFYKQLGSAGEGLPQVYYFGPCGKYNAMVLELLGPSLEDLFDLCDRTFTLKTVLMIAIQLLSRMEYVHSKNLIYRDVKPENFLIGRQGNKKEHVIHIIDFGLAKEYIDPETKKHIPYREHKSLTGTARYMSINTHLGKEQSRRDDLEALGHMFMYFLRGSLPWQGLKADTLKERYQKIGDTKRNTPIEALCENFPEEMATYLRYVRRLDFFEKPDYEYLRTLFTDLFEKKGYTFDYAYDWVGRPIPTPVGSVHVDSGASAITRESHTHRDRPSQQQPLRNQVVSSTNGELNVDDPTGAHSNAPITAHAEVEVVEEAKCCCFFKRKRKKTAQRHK

Structure (SMILES)	inhibition [1]	inhibition [2]	inhibition [3]	inhibition [4]	inhibition [5]	inhibition [6]	inhibition [7]	inhibition [8]	inhibition [9]	inhibition [10]	inhibition [11]	inhibition [12]	inhibition [13]	inhibition [14]	inhibition [15]	inhibition [16]	inhibition [17]	inhibition [18]	inhibition [19]	inhibition [20]
CN(C)CCCn1c(-c2nonc2N)nc2cnccc21	6.08%	3.44%	7.78%	0.64%	0.45%	5.03%	6.31%	4.45%	5.34%	3.15%	4.54%	1.5%	3.26%	1.58%	2.19%	2.53%	-3.59%	4.53%	6.13%	4.24%
O=C1Nc2ccccc2/C1=C/Nc1ccc2[nH]c(=O)[nH]c2c1	21.2%	4.5%	8.92%	3.14%	4.56%	8.75%	21.8%	4.87%	7.45%	3.6%	7.61%	3.84%	7.65%	1.63%	8.12%	2.91%	7.88%	3.74%	12.8%	5.68%
CCn1c(-c2nonc2N)nc2c(C#CC(C)(C)O)nc(OCCNC)cc21	8.57%	5.86%	18%	1.75%	2.65%	3.87%	8.13%	3.33%	4.48%	3.26%	6.19%	2.99%	1.61%	3.65%	2.4%	3.96%	3.53%	2.75%	5.28%	-3.05%
NS(=O)(=O)c1cccc(Nc2cc(-c3ccc(F)cc3)n[nH]2)c1	15.2%	4.49%	6.59%	3.05%	2.38%	-3.61%	3.36%	2.11%	3.54%	1.72%	4.87%	1.83%	4.57%	0.79%	9.28%	2.32%	11.1%	7.11%	28.4%	10.6%
CS(=O)(=O)Nc1cccc(-c2ccc3c(NC(=O)C4CC4)n[nH]c3c2)c1	3.56%	1.06%	0.45%	0.02%	-1.13%	1.72%	1.75%	0.64%	3.47%	-0.83%	0.91%	0.37%	1.22%	1.04%	3.4%	1.58%	6.73%	1.31%	4.6%	2.08%
CCCN1CCCC(c2ccc(Nc3nc(Nc4cc(F)ccc4C(N)=O)c4cc[nH]c4n3)c(OC)c2)C1 (stereo not given)	11.5%	81%	92.6%	62.5%	86%	44.3%	78.5%	36.1%	78%	29.6%	78.6%	44.3%	83.5%	0.12%	2.76%	2.13%	10.8%	3.57%	8.67%	4.8%
NS(=O)(=O)c1ccc(-c2cc3ccncc3cc2OCc2ccccc2)cc1	2.74%	3.43%	3.97%	2.95%	2.52%	4.76%	3.35%	2.57%	3.44%	1.61%	3.43%	1.53%	4.76%	-0.03%	0.11%	1.51%	2.11%	1.41%	1.57%	4.12%
FC(F)(F)c1ccc(-c2nn3ncccc3c2-c2ccnc(Nc3ccc4c(c3)OCCO4)n2)cc1	4.67%	1.27%	4.75%	2.11%	5.84%	9.84%	4.54%	-0.1%	0.59%	0.52%	0.81%	0.18%	1.72%	5.01%	4.37%	1.49%	-1.87%	5.4%	5.36%	7.17%
CC(C)c1ccc2c(c1)NC(=O)/C2=N/Nc1ccc(S(N)(=O)=O)cc1	-0.26%	-0.2%	1.24%	0.12%	0.46%	0.06%	0.18%	0.11%	0.56%	0.63%	0.09%	1.05%	0.02%	2.52%	6.84%	5.99%	28.9%	3.16%	18.9%	1.54%
Cc1nc(-c2ccccc2)n2nc(NCCCN3CCOCC3)ncc12	6.52%	0.26%	3.44%	0.32%	0.77%	1.74%	8.04%	2.06%	2.66%	2.09%	2.19%	1.6%	1.78%	1.76%	2.4%	2.24%	2.48%	2.24%	4.68%	-1.66%
C[C@@H](Oc1cc(-n2cnc3ccc(OCC4CCN(C)CC4)cc32)sc1C(N)=O)c1ccccc1C(F)(F)F	-1.33%	1.47%	22.4%	-1.17%	-0.35%	-4.16%	-1.43%	-1.72%	-1.25%	-1.74%	-3.37%	-1.08%	-3.59%	2.12%	3.02%	-0.78%	2.52%	-0.93%	0.83%	-1.54%
OCc1ccc(-c2nc(-c3ccccn3)c(-c3ccc4c(c3)OCO4)[nH]2)cc1	4.95%	3.19%	1.78%	0.7%	-1.56%	9.48%	43.3%	4.27%	5.16%	3.01%	4.06%	3.67%	4.78%	0.21%	1.4%	1.49%	-2.92%	3.56%	4.52%	1.69%
N#Cc1cccc(Nc2nccc(-c3cnn4ncccc34)n2)c1	22.1%	6.69%	10.6%	2.43%	2.95%	28.9%	69.8%	5.75%	28.2%	6.38%	41.4%	8.75%	43%	83.8%	89.2%	89.8%	121%	82.3%	87.2%	76.7%
CN(C)C(=O)O[C@@H]1CN[C@@H](C#Cc2cc3ncnc(Nc4ccc(OCc5cccc(F)c5)c(Cl)c4)c3s2)C1	2.9%	-0.67%	-0.36%	-0.92%	-1.41%	9.15%	6.58%	2%	6.01%	1.45%	5.93%	0.73%	5.49%	0.38%	0.19%	0.82%	7.43%	0.72%	1.06%	3.66%
COc1cc(Nc2nccc(-c3cnn4ncccc34)n2)cc(OC)c1	33.2%	3.46%	16.9%	0.24%	0.16%	11.9%	45.4%	2.54%	19.9%	3.83%	39.3%	3.02%	34.9%	69.1%	91.3%	54.5%	110%	63.6%	90%	34.6%
CN1CCN(C(=O)c2ccc(NC(=O)Nc3ccc(N(C)c4ccnc(Nc5ccc(CS(C)(=O)=O)cc5)n4)cc3)cc2)CC1	12.6%	0.02%	1.8%	0.71%	0.35%	0.51%	2.95%	1.88%	2.79%	1.94%	1.64%	1.17%	1.29%	2.37%	5.28%	4.51%	10.8%	0.96%	5.93%	-1.55%
c1ccc(Cc2nc3ccc(Nc4ncnc5ccccc45)cc3[nH]2)cc1	5.54%	0.97%	2.75%	-0.59%	4.11%	8.25%	7.49%	2.6%	6.23%	2.94%	8.66%	3.41%	5.53%	3.12%	4.29%	2.89%	7.78%	6.18%	8.1%	4.46%
Cc1cc(O)cc(C)c1/C=C/c1cncc(C(=O)N(C)C)c1	4.11%	4.05%	0.84%	2.08%	0.19%	1.94%	3.01%	1.26%	1.95%	1.03%	3.24%	0.86%	-0.84%	1.02%	5.98%	2.51%	0.67%	1.36%	4.91%	1.4%
COc1cccc(-n2nc(C)c3c(N/N=C(\C)c4ccncc4)ncnc32)c1	-1.57%	1.47%	1.88%	-0.53%	-0.42%	-1.81%	0.17%	0.02%	0.62%	0.14%	0.28%	-0.15%	-0.59%	0.65%	2.77%	1.78%	7.56%	1.09%	2.33%	-0.92%
NS(=O)(=O)c1ccc(NC=C2C(=O)Nc3ccc4ncsc4c32)cc1	65.6%	8.91%	33.5%	2.62%	3.73%	4.2%	22.3%	5.22%	18.2%	3.58%	19.5%	6.11%	26.3%	40.7%	69.5%	89.1%	109%	74.3%	76.7%	69.4%
Cc1ccc(Nc2ccnc(Nc3cccc(C(N)=O)c3)n2)cc1O	19.6%	3.41%	5.19%	1.39%	1.65%	1.66%	4.05%	-1.2%	1.43%	-1.06%	0.87%	-2.96%	0.07%	-3.61%	1.29%	-0.93%	16.1%	-0.2%	7.62%	1.92%
